Data on 20 compounds can be found in PubChem BioAssay.

Structures are written as SMILES. Values without a mark were called inactive. For some of these results: Potency and affinity values are given separately. Activity calls are given as the source filed them. Unless noted, no rule for the calls is given here.

Assay [1] in a line: antimalarial activity against Dd2 strain (AID 2302;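 active = growth inhibition above 50% at the single 2 µM test dose, taken to imply half-maximal potency below 2 µM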;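 also: 0% = DMSO untreated growth and 100% = chloroquine plus artemisinin killed control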). Conditions: P. falciparum Dd2 in RBCs, LDH growth readout, 72 h; at 2 µM; hits give high values.
A short description of assay [2]: HepG2 cytotoxicity, primary screen, cytotoxicity control for P. falciparum antimalarial project, cell-based, ATP luminescence (AID 2303;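 active = inhibition above 50%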;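 also: 0% = DMSO wells and 100% = digitonin-killed cells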). To be noted: HepG2 viability, 24-48 h, at 10 µM, hits give high values.
Assay [3] concerns the target L-lactate dehydrogenase (Plasmodium falciparum (isolate CDC / Honduras)) (UniProt Q27743). Nature of the assay: PfLDH activity inhibition – cell lysate, 3D7 strain, counter-screen for P. falciparum growth inhibition project (AID 2304).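 Also: 0% = vehicle and 100% = reference inhibitor.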 To be noted: P. falciparum 3D7 crude extract, LDH APAD/NBT absorbance; at 2 µM; hits give high values. (In general: The purpose of a counterscreen is to sort out artefacts and off-target activity.)

A short description of assay [4]: inhibition of 3D7 malaria parasite growth – strain 3D7 (AID 2306).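 Also: 0% = DMSO wells and 100% = chloroquine plus artemisinin control wells.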 To be noted: P. falciparum 3D7 erythrocytic growth, LDH absorbance, 72 h; at 2 µM; hits give high values.
Assay [5] deals with Calcium-dependent protein kinase 1 (Plasmodium falciparum (isolate 3D7)) (UniProt P62344). Nature of the assay: PfCDPK1 kinase inhibitors, biochemical, TCAMS library (AID 1159585; cut-off not given, nearly all actives have IC50 up to about 0.98 µM;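 also: inhibitors leave more ATP so luminescence rises with inhibition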). To be noted: recombinant PfCDPK1, Kinase-Glo ATP depletion luminescence. In general terms: Kinase-Glo measures the ATP left after a reaction by luminescence.
Sequence of Calcium-dependent protein kinase 1 (Plasmodium falciparum (isolate 3D7)) (P62344 whole entry, looked up): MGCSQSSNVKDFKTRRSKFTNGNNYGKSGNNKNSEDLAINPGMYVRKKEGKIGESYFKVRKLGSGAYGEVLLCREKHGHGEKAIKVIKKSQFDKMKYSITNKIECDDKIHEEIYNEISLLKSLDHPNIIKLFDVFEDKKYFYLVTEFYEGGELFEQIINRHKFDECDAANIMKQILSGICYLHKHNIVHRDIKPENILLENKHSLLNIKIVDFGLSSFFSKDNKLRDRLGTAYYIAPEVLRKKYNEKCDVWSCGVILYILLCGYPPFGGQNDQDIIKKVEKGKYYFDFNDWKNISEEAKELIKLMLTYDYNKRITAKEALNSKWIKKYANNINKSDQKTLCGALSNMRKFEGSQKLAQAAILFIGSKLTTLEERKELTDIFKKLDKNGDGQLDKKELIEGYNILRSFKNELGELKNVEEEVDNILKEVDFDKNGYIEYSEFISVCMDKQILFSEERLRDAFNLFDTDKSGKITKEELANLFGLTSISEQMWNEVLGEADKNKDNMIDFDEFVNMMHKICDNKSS
Assay [6] concerns the target Plasmodium falciparum protein kinase 6 (PK6, PF3D7_1337100) (UniProt Q8IDW1). Nature of the assay: PfPK6 kinase inhibitors, biochemical, TCAMS library (AID 1159586). To be noted: recombinant PfPK6, Kinase-Glo ATP depletion luminescence.
In assay [7] the target is Protein kinase 7 (PK7), Plasmodium falciparum 3D7 (PF3D7_0213400) (UniProt Q7YTF7). Nature of the assay: inhibition of Plasmodium PK7 catalytic activity – biochemical, TCAMS antimalarial set, Kinase-Glo luminescence (AID 1159587). To be noted: recombinant PfPK7, Kinase-Glo ATP depletion luminescence.
Sequence of Protein kinase 7 (PK7), Plasmodium falciparum 3D7 (PF3D7_0213400) (Q7YTF7 1-343): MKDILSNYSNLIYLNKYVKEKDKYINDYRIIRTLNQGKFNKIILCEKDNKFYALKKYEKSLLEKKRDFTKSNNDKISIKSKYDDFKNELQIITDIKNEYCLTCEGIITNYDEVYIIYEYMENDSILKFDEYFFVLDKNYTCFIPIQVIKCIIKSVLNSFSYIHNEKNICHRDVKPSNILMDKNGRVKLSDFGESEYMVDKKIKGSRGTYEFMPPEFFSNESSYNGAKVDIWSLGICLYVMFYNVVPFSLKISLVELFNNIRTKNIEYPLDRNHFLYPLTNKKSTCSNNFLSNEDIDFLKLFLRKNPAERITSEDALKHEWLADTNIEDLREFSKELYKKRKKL
Assay [8] deals with Calcium-dependent protein kinase 4 (Plasmodium falciparum (isolate 3D7)) (UniProt Q8IBS5). Nature of the assay: PfCDPK4 kinase inhibitors, biochemical, TCAMS library (AID 1159588; cut-off not given, nearly all actives have IC50 up to about 0.91 µM). To be noted: recombinant PfCDPK4, Kinase-Glo ATP depletion luminescence.
Sequence of Calcium-dependent protein kinase 4 (Plasmodium falciparum (isolate 3D7)) (Q8IBS5 whole entry, looked up): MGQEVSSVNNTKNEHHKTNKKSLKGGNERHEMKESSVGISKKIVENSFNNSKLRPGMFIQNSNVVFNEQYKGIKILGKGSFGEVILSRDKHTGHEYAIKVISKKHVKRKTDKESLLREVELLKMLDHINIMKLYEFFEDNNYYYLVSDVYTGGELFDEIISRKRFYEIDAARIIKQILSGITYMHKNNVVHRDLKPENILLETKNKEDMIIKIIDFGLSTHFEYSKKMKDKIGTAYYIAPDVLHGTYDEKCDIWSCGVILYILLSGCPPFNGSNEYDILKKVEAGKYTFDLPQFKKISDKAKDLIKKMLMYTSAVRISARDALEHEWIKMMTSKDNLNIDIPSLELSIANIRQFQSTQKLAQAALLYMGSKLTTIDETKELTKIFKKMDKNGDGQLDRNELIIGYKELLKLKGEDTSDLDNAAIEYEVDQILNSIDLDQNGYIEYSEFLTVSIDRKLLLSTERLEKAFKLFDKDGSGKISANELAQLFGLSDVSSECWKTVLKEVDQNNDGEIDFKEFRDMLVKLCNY

Sequence of Plasmodium falciparum protein kinase 6 (PK6, PF3D7_1337100) (Q8IDW1 1-305): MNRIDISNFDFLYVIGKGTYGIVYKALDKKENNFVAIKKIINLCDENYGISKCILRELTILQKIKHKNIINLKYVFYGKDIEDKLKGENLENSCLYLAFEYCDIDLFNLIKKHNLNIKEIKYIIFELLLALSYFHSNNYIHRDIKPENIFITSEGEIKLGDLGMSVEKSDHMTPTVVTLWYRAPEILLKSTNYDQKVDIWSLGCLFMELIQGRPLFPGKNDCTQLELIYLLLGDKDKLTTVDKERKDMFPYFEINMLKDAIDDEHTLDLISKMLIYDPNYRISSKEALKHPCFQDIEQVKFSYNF
Sequence of L-lactate dehydrogenase (Plasmodium falciparum (isolate CDC / Honduras)) (Q27743 whole entry, looked up): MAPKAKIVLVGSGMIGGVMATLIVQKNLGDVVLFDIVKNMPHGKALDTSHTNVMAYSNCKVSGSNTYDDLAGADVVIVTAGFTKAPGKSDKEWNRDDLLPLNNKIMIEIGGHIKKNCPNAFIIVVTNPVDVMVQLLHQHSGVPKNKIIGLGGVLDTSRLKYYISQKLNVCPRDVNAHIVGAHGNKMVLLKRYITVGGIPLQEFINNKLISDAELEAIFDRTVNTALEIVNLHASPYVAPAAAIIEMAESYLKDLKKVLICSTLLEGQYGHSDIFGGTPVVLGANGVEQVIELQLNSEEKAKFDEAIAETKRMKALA

Take `COc1cc2nc(NCc3nc4ccccc4[nH]3)nc(N)c2cc1OC`: the figures for the growth inhibition in assay [1] and in assay [4] were 10% and 97% (active), respectively. The inhibition was 3% in assay [2] and -2% in assay [3]. The outcome in assay [5], in assay [6], in assay [7] and in assay [8] was inactive.
`O=C(C=Cc1ccc(Cl)c(Cl)c1)NC1CCN(CCc2ccccc2)CC1`: the growth inhibition in assay [1] was 13%; in assay [4], 97% (active). Further, the inhibition in assay [2] was 6%; in assay [3] it was -8%. In addition, the outcome in assay [5], in assay [6], in assay [7] and in assay [8] was inactive.
For `CC(=O)Nc1ccc(NC(=O)c2cc(-c3ccc(C)cc3O)n[nH]2)cc1`, the growth inhibition in assay [1] was 78% (active); in assay [4], 101% (active). For the same compound, the inhibition in assay [2] was -3%; in assay [3], -6%. In addition, the outcome in assay [5], in assay [6], in assay [7] and in assay [8] was inactive.
Regarding `CC(CON1C(N)=NC(N)=NC1(C)C)Cc1ccc(Cl)cc1Cl` (stereo not given), the growth inhibition in assay [1] is 97% (active); in assay [4], 92% (active). Also, the inhibition is 61% (active) in assay [2] and 2% in assay [3]. For the same compound, the result in assay [5], in assay [6], in assay [7] and in assay [8] was inactive.
`N#Cc1ccc(N2CCN(Cc3cccc(-c4ccc(-c5nc6ccccc6[nH]5)cc4)c3)CC2)nc1`: the growth inhibition in assay [1] is 40%; in assay [4], 89% (active). Moreover, the figures for the inhibition in assay [2] and in assay [3] were 45% and -1%, respectively. In addition, the result in assay [5], in assay [6], in assay [7] and in assay [8] was inactive.
With `CCCC[C@H](NC(=O)O[C@H](COc1ccc(OCc2ccccc2)cc1)C(C)(C)C)C(=O)C(=O)Nc1ccn[nH]1`, the growth inhibition in assay [1] was 71% (active); in assay [4], 88% (active). Moreover, the inhibition was 21% in assay [2] and -1% in assay [3]. For the same compound, the outcome in assay [5], in assay [6], in assay [7] and in assay [8] was inactive.
Regarding `COc1cccc(Nc2nc(C)cc(NCc3ccc(-c4c(C)noc4C)cc3)n2)c1`, the growth inhibition in assay [1] was 42%; in assay [4] it was 98% (active). Besides, the inhibition is 33% in assay [2] and -1% in assay [3]. Besides, the result in assay [5], in assay [6], in assay [7] and in assay [8] was inactive.
Regarding `Clc1ccc(NC(=NCCCCCCCN=C(Nc2ccc(Cl)cc2)Nc2ccc(Cl)cc2)Nc2ccc(Cl)cc2)cc1`, the growth inhibition was 99% (active) in assay [1] and 101% (active) in assay [4]. The inhibition in assay [2] was 100% (active); in assay [3], 0%. Moreover, the outcome in assay [5], in assay [6], in assay [7] and in assay [8] was inactive.
As for `Nc1nccc2ccc(-c3ccc4ncccc4c3)cc12`, the growth inhibition in assay [1] and in assay [4] was 100% (active) in each case. For the same compound, the inhibition in assay [2] was 97% (active); in assay [3], -7%. The outcome in assay [5], in assay [6], in assay [7] and in assay [8] was inactive.
In the case of `O=C(NCc1ccc(F)cc1)c1cnc(N2CCN(c3ccncc3)CC2)c(Cl)c1`, the growth inhibition in assay [1] is 44%; in assay [4], 98% (active). The inhibition in assay [2] is 30%; in assay [3], 2%. In addition, the result in assay [5], in assay [6], in assay [7] and in assay [8] was inactive.
For the compound `COC(=O)c1ccc2[nH]cc(C3CCN(CCC4CCN(C(=O)/C=C/c5ccc(Cl)c(Cl)c5)CC4)CC3)c2c1`, the growth inhibition was 59% (active) in assay [1] and 97% (active) in assay [4]. For the same compound, the inhibition is 24% in assay [2] and 1% in assay [3]. In addition, the result in assay [5], in assay [6], in assay [7] and in assay [8] was inactive.
Regarding `O=C(Nc1cccc(C2=NCCCN2)c1)Nc1cccc(C2=NCCCN2)c1`, the growth inhibition in assay [1] was 70% (active); in assay [4], 81% (active). Also, the inhibition in assay [2] was 5%; in assay [3], -6%. The outcome in assay [5], in assay [6], in assay [7] and in assay [8] was inactive.
Regarding `COc1ccc(-c2nnc(Sc3ccc(C#N)c([N+](=O)[O-])c3)n2CC(C)C)cc1`, the growth inhibition is 78% (active) in assay [1] and 97% (active) in assay [4]. Besides, the inhibition in assay [2] is 3%; in assay [3] it was 4%. The outcome in assay [5], in assay [6], in assay [7] and in assay [8] was inactive.
As to `OC(CNc1ccnc(Nc2ccccc2)n1)c1cccc(C(F)(F)F)c1` (stereo not given), the growth inhibition in assay [1] was 61% (active); in assay [4] it was 100% (active). In addition, the inhibition in assay [2] was 16%; in assay [3] it was -2%. Further, the result in assay [5], in assay [6], in assay [7] and in assay [8] was inactive.
Consider `COCCNC(=O)c1ccc(OC2CCN(Cc3ccc(F)c(F)c3)CC2)c(Cl)c1`, for which the values for the growth inhibition in assay [1] and in assay [4] were 73% (active) and 88% (active), respectively. The inhibition in assay [2] is 8%; in assay [3], -2%. Moreover, the outcome in assay [5], in assay [6], in assay [7] and in assay [8] was inactive.
As to `Brc1cc2c(cc1C=NNc1nc(Nc3ccccc3)nc(Nc3ccccc3)n1)OCO2`, the growth inhibition was 32% in assay [1] and 100% (active) in assay [4]. The figures for the inhibition in assay [2] and in assay [3] were -7% and 1%, respectively. Further, the outcome in assay [5], in assay [6], in assay [7] and in assay [8] was inactive.
As to `Nn1c(=O)oc2ccc(Cl)cc2c1=O`, the growth inhibition in assay [1] was 96% (active); in assay [4], 97% (active). Further, the inhibition was 4% in assay [2] and -5% in assay [3]. For the same compound, the outcome in assay [5], in assay [6], in assay [7] and in assay [8] was inactive.
With `Cc1ccc(F)c(OCC2CCCN(c3ccc(C(=O)NC4CC4)cn3)C2)c1` (stereo not given), the results for the growth inhibition in assay [1] and in assay [4] were 94% (active) and 96% (active), respectively. Further, the inhibition in assay [2] is 3%; in assay [3], -3%. In addition, the result in assay [5], in assay [6], in assay [7] and in assay [8] was inactive.
`CCNc1cc(C(=O)N[C@@H](Cc2cc(F)cc(F)c2)[C@H](O)CNCc2cccc(C(F)(F)F)c2)cc(N2CCCCS2(=O)=O)c1`: the growth inhibition is 80% (active) in assay [1] and 99% (active) in assay [4]. The inhibition in assay [2] is 1%; in assay [3], -8%. Besides, the result in assay [5], in assay [6], in assay [7] and in assay [8] was inactive.
For the compound `COC(=O)c1c(C#N)c(OC)cc(O)c1CSC[C@@H](CN1CCCCC1)Nc1nc(-c2ccc([N+](=O)[O-])cc2)cs1`, the growth inhibition in assay [1] was 77% (active); in assay [4] it was 101% (active). Besides, the inhibition in assay [2] was 8%; in assay [3], -3%. Also, the result in assay [5], in assay [6], in assay [7] and in assay [8] was inactive.

A word on the inhibition: it is the change of the read-out against control, counted positive when it falls.
